Screens deposited in PubChem by National Center for Advancing Translational Sciences (NCATS).
The list is not random: actives were taken first. Their share in the collection is about 3.2%.
PMP22 txn prim: PMP22 gene transcription modulation | S16 Pmp22-F2sN Schwann cells, FLuc/NLuc coincidence luminescence, 24 h | Potency, µM (titrated, usually from 57.5 µM), without a hit: at the highest dose activity change, negative = inhibition, usual class: inhibitors | hit rate 2% among 43,000; active means clear falling dose curves in both reporters; inconclusive means both reporters move, but less clearly or upward; inactive means either reporter flat; the % is the NLuc reporter signal; further: potency means the concentration at half of the fitted maximal effect; on the % scale 0 is the no-effect control and ±100 the full control effect
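Transcriptional readout in edited S16(c9) cells: two luciferases reported from the Pmp22 locus, measured in turn after 24 h compound incubation.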
p53null 32C tox: kills p53 null cells at the permissive temperature; H1299-neo p53 null cells, ATP luminescence, 24 h, 32C; Potency, µM (titrated, usually from 46.1 µM), without a hit: at the top dose activity change, negative = cytotoxicity, actives largely listed as cytotoxic; hit rate 0.62% among 55,000; AID 903;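 further: potency means the concentration at half of the fitted maximal effect; 0% = DMSO only and -100% = full killing by 100 µM tamoxifen; nearly all actives have a fitted effect of over 55% in size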
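Cells lacking p53 (H1299-neo) are plated at 600 per well and allowed to settle overnight at 37C. Test compounds (up to 46 uM) are added and held 24 hours at 32C, then ATP is quantified by luminescence.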
p53null 39C kill: kills p53 null cells at the nonpermissive temperature; H1299 p53-null (neo) cells, 39C, ATPlite viability, 24 h; Potency, µM (titrated, usually from 46.1 µM), without a hit: at the top dose activity, negative = cell killing, actives largely listed as cytotoxic; hit rate 0.97% among 55,000;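 further: potency means the concentration at half of the fitted maximal effect; 0% = DMSO only and -100% = full killing by 100 µM tamoxifen; nearly all actives have a fitted effect of over 50% in size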
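Following overnight plating at 37C (600 cells/well), H1299-neo or H1299-p53A138V cells are dosed up to 46 uM. Incubation lasts 24 hr at 39C before ATP detection.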
S16 viability: S16 Schwann cell cytotoxicity; Potency, µM (titrated, usually from 57.5 µM), for inactives: at the top dose activity change, negative = cytotoxicity, hits mostly cytotoxic; AID 1508642; hit rate 0.48% among 43,000; S16 Pmp22-F2sN Schwann cells viability, CellTiter-Glo, 24 h; further: potency means the concentration at half of the fitted maximal effect; on the % scale 0 is the no-effect control and ±100 the full control effect; nearly all actives have a fitted effect of over 65% in size
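S16 Schwann cells carrying the Pmp22-F2sN reporter, seeded in 1536-well format, were exposed to library compounds for 24 h at 37C. Viability was read as CellTiter-Glo luminescence after 15 min at room temperature.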
pS6 MEF inh: inhibitors of mTORC1 signaling in Tsc2-/- p53-/- MEF cells; Tsc2-/- p53-/- MEF, phospho-rpS6 immunofluorescence/PI, 24 h; Potency, µM (titrated, usually from 38.3 µM), inactives show top-dose activity change, negative = inhibition, most hits filed as inhibitors; hit rate 0.78% among 44,000; AID 493208;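 further: potency means the concentration at half of the fitted maximal effect; plate controls were DMSO for no effect and rapamycin for full effect; nearly all actives have a fitted effect of over 50% in size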
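Read-out: phospho-S6 Alexa-488 intensity over PI intensity per well, scored as % active cells using thresholds from rapamycin (7.5 nM) and DMSO controls. Tsc2-/-, p53-/- MEFs exposed to compound for 24 h; PI cell count recorded as viability.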
NLuc saturating: inhibits NanoLuc at saturating substrate, PMP22 counter-screen; shares compounds with PMP22 txn prim; hit rate 4% among 690; Secreted NLuc enzyme (filtered S16 cell medium), Nano-Glo luminescence; Potency, µM (highest dose often 57.5 µM), inactives show at the top dose activity change, negative = inhibition, most hits filed as inhibitors; further: potency means the concentration at half of the fitted maximal effect; on the % scale 0 is the no-effect control and ±100 the full control effect
NLuc Km counter: counter-screen for PMP22 expression modulators: NanoLuc inhibition at Km; shares compounds with PMP22 txn prim; hit rate 5% among 690; Potency, µM (highest dose often 57.5 µM), without a hit: at the highest dose activity change, negative = inhibition, most hits filed as inhibitors; secreted NLuc enzyme, coelenterazine luminescence, Km conditions; further: potency means the concentration at half of the fitted maximal effect; on the % scale 0 is the no-effect control and ±100 the full control effect
FLuc counter: counter-screen for PMP22 expression modulators: firefly luciferase inhibition; shares compounds with PMP22 txn prim; purified P. pyralis FLuc, luminescence, 10 min; Potency, µM (doses to about 57.5 µM), for the others: at the top dose activity, negative = inhibition, hits mostly inhibitors; 690 tested, under 10 active; further: % of control where 0% means no effect
Target sequence (P08659 whole entry, looked up): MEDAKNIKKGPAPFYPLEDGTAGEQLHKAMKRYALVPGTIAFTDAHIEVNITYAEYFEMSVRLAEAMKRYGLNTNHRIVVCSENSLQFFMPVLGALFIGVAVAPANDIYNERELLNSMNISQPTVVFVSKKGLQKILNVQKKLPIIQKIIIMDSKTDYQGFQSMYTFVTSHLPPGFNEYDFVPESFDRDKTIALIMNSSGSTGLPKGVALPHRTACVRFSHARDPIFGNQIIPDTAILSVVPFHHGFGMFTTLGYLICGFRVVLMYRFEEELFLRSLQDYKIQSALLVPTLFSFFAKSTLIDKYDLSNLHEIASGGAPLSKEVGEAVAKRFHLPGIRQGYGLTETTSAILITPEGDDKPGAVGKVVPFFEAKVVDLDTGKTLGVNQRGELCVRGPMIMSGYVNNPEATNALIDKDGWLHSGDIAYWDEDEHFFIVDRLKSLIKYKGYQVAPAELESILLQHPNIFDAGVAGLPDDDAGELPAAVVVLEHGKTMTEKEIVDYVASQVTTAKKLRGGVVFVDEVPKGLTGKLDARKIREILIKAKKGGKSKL
S16 F2sN tox cnf: confirmation of cytotoxicity in S16 Pmp22-F2sN Schwann cells (luciferase reporters placed in the Pmp22 gene); S16 Schwann cells viability, CellTiter-Glo ATP luminescence, 24 h; shares compounds with PMP22 txn prim; Potency, µM (top dose mostly 57.5 µM), without a hit: at the top dose activity change, negative = viability loss, usual class: cytotoxic; hit rate 7% among 690; further: potency means the concentration at half of the fitted maximal effect; on the % scale 0 is the no-effect control and ±100 the full control effect
PMP22 txn conf: PMP22 transcription modulation, confirmatory; Potency, µM (doses to about 57.5 µM), inactives show at the highest dose activity change, negative = inhibition, actives largely listed as inhibitors; hit rate 22% among 690; S16 Schwann cells Pmp22-F2sN, dual luciferase, 24 h; AID 1508646; shares compounds with PMP22 txn prim; active means clear falling dose curves in both reporters; inconclusive means both reporters move, but less clearly or upward; inactive means either reporter flat; the % is the FLuc reporter signal; further: potency means the concentration at half of the fitted maximal effect
Starred values were filed as active, the others as inactive; ? = inconclusive; . = no result shown; [ ] = dose if it differs, or a comment. Unless noted, the call rests on the fitted dose curve; in most records, active means well fitted curve in the direction sought with a large enough effect; inconclusive means small, poorly fitted or top-dose-only effect, or another doubt; inactive means no such curve, though single readings can be large; an effect the other way counts as inactive or inconclusive.

SMILES	PMP22 txn prim	p53null 32C tox	p53null 39C kill	S16 viability	pS6 MEF inh	NLuc saturating	NLuc Km counter	FLuc counter	S16 F2sN tox cnf	PMP22 txn conf
O=C(NCCc1ccc(Cl)cc1)c1ccc(Cn2c(=O)[nH]c3ccccc3c2=O)cc1	3.18µM*	15.0%	3.7%	-22.8%	-19.3%	-2.5%	-1.6%	-9.4%	-29.6%	?
COC(=O)Cn1c(=O)c2cccn2c2ccc(F)cc21	-17.6%	1.6%	9.2%	-1.4%	-11.5%	.	.	.	.	.
Cc1cc(Nc2ccc(F)cc2)nc(-n2nc(C)cc2C)n1	?	-12.0%	-7.1%	?	-0.5%	?	-12.2%	-8.5%	?	16.5µM*
CCc1cccc(NC(=O)c2oc3ccc4c(c3c2C)C(=O)CC(C)(C)O4)c1	?	5.01µM*	5.01µM*	-5.0%	?	.	.	.	.	.
COc1ccc(OC)c(NC(=O)Cn2cnc3onc(-c4ccc(Cl)cc4)c3c2=O)c1	5.15µM*	16.3%	-4.3%	-20.8%	23.6%	-6.2%	3.5%	8.4%	-17.5%	?
CCOc1ccc(S(=O)(=O)N2CCC(c3ccncc3)CC2)cc1	-17.1%	3.0%	13.0%	-14.6%	-13.3%	.	.	.	.	.
COc1cc2oc(=O)c(CC(=O)NCc3ccc(OC)c(OC)c3)c(C)c2cc1Cl	.	-5.4%	5.8%	.	-1.9%	.	.	.	.	.
CCOC(=O)c1c(S(=O)(=O)NCC(=O)Nc2cccc(CC)c2)c(C)n(C)c1C	2.3%	-1.8%	-1.8%	0.2%	-8.7%	.	.	.	.	.
Cc1cccc(NC(=O)CN2C(=O)COc3ccc(S(=O)(=O)Nc4ccccc4)cc32)c1C	-24.9%	-7.5%	14.0%	5.3%	-0.2%	.	.	.	.	.
CCOc1ccc(Nc2nc3c(S(=O)(=O)c4ccc(CC)cc4)nnn3c3ccc(Cl)cc23)cc1	7.94µM*	-3.9%	-2.0%	1.9%	1.2%	-15.4%	3.7%	-2.2%	-23.5%	?
FC(F)(F)c1cccc(N2CCN(Cc3nnc(-c4ccc5c(c4)OCO5)o3)CC2)c1	-33.4%	-0.1%	-22.2%	5.8%	4.3%	.	.	.	.	.
Cc1ccc(OCCn2c(=O)cnc3ccccc32)cc1	.	10.7%	0.1%	.	.	.	.	.	.	.
Cc1ccccc1Cn1c2ccccc2c2cnn(CC(=O)NCCc3ccccc3)c(=O)c21	?	-10.8%	-24.2%	7.7%	-15.2%	.	.	.	.	.
O=C(CCn1ccc2cc(S(=O)(=O)N3CCCC3)ccc21)NCc1ccccc1Cl	-8.9%	-9.6%	8.4%	?	0.7%	.	.	.	.	.
COc1ccc(OC)c(Nc2c3c(nc4ccccc24)CCC3)c1	8.43µM*	-21.7%	?	?	5.21µM*	-13.3%	-4.9%	-0.3%	-4.0%	1.45µM*
O=C(CCC1CCCC1)N1CCc2c([nH]c3ccccc23)C1c1ccc(Cl)cc1 (configuration not stated)	-26.5%	-18.2%	17.7%	-11.0%	0.0%	.	.	.	.	.
CCOc1cc(-c2nnc(SCC(=O)NCc3ccccc3)nc2-c2ccc(OC)c(OCC)c2)ccc1OC	8.91µM*	13.9%	4.1%	7.1%	-14.4%	?	?	-0.4%	4.6%	?
O=S(=O)(Nc1ccc(Br)cc1)c1ccc2nc(-c3ccccc3)[nH]c2c1	?	-0.9%	?	-29.6%	11.7%	.	.	.	.	.
COc1ccc(OC)c(NC(=O)c2c(NCc3ccc(N(C)C)cc3)sc3c2CCCC3)c1	?	18.8%	0.1%	-22.9%	-19.1%	.	.	.	.	.
Cc1ccc(S(=O)(=O)Nc2cc3c(cc2N2CCOCC2)n(C)c(=O)n3C)c(C)c1	15µM*	0.6%	-15.9%	?	1.5%	-3.7%	-2.9%	5.5%	-8.9%	-45.2%
CCOC(=O)CC(NC(=O)c1cc2c(=O)n3cccc(C)c3nc2s1)c1ccc(OCC)c(OC)c1 (configuration not stated)	?	4.8%	-8.1%	0.3%	0.7%	.	.	.	.	.
CCOC(=O)c1cccc(NC(=O)c2cc3cc4ccc(C)cc4nc3s2)c1	11.3µM*	-1.4%	-17.1%	12.9%	-2.0%	-4.9%	0.2%	-17.0%	?	19.3µM*
Cc1cc(C)c(NC(=O)Cn2c(=O)n(Cc3ccc4c(c3)OCO4)c(=O)c3ccccc32)c(C)c1	?	4.0%	-11.4%	-6.1%	3.6%	.	.	.	.	.
CCOc1ccc(NC(=O)c2ncn(-c3ccccc3)n2)cc1	6.2%	-17.2%	-18.8%	-9.7%	5.0%	.	.	.	.	.
O=C(c1ccc(Nc2nc3ccccc3n3nnnc23)cc1)N1CCN(c2cccc(C(F)(F)F)c2)CC1	?	-3.8%	-15.7%	?	7.1%	.	.	.	.	.
SMILES	PMP22 txn prim	p53null 32C tox	p53null 39C kill	S16 viability	pS6 MEF inh	NLuc saturating	NLuc Km counter	FLuc counter	S16 F2sN tox cnf	PMP22 txn conf
O=C(Nc1ccccc1Br)C(Cc1ccccc1)NS(=O)(=O)c1cccc2nsnc12 (configuration not stated)	?	12.0%	8.8%	-0.7%	3.3%	.	.	.	.	.
CCN(CC)c1ccc(NC(=O)CSc2nc(-c3cccs3)cc(C(F)(F)F)n2)cc1	?	10.3%	-23.1%	-0.3%	-13.7%	.	.	.	.	.
O=C(Nc1nc2nc(-c3ccccc3)cc(=O)n2[nH]1)c1ccc(F)cc1	-1.1%	-5.8%	-12.6%	-4.2%	5.7%	.	.	.	.	.
COc1ccccc1Nc1c2c(nc3ccc(NC(=O)c4cccc(OC)c4OC)cc13)CCCC2	?	-22.1%	14.3%	?	16.5µM*	.	.	.	.	.
CCC1CCCCN1C(=O)Cn1c(=O)n(CCCCCC(=O)NCc2ccc(F)cc2)c(=O)c2sccc21 (configuration not stated)	-17.7%	1.0%	-7.4%	17.9%	7.4%	.	.	.	.	.
CCS(=O)(=O)c1ncc(Cl)c(C(=O)NCc2ccccc2)n1	8.43µM*	?	-14.8%	?	2.61µM*	-7.4%	-19.9%	3.3%	15.3µM*	6.9µM*
